CBX7 AlphaScr: CBX7 chromodomain binding inhibitors, primary screen, biochemical, AlphaScreen. AlphaScreen His6-CBX7 / biotin-H3K27me3 peptide binding; active compounds read low. actives 1.1% (n = 66,000). normalised signal (fraction of DMSO) (test concentration not listed). AID 1224903, 2016. Chromobox protein homolog 7 (Homo sapiens), O95931; in the data active = normalised signal below about 0.5
Target sequence (O95931 whole entry, looked up): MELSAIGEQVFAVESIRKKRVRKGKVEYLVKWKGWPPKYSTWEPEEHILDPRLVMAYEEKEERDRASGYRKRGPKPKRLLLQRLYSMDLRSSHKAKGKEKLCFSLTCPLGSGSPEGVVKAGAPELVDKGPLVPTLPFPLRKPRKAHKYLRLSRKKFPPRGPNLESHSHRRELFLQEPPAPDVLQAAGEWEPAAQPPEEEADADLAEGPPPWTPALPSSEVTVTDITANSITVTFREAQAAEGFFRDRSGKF
* hit, by the source's call; ! = not active in a repeat. The sample as a whole holds a higher share of hits than the screen did.

SMILES	CBX7 AlphaScr
Cc1nc(Nc2ccccc2F)c2c(C)c(C)sc2n1	0.47*
Cc1ccc2cc(CCNC(=O)CCc3ccccc3)c(=O)[nH]c2c1	1.1
Cc1ccccc1Cn1c(CNC(=O)Cc2ccccc2)nc2ccccc21	1.2
O=C(c1ccc(Cl)c(NC2=NC3CS(=O)(=O)CC3S2)c1)N1CCN(c2ccccn2)CC1 (stereo not drawn)	1.1
COc1cccc(-c2nc(CSCC(=O)NCc3ccccc3)c(C)o2)c1	1
COc1cc(Nc2nc(-c3ccc(CC(C)C)cc3)cs2)c(OC)cc1Cl	0.48*
CCOCCCNC(=O)c1nc(-c2ccc(C)cc2)oc1C	1.1
COc1ccc(Cl)cc1S(=O)(=O)NCCc1c(C)[nH]c2ccc(C)cc12	0.48*
COc1ccccc1CNc1ccc2c(c1)ncn2-c1ccc(C)cc1	0.22*
COc1cccc(NC(=O)CSc2nc(-c3ccc4c(c3)OCO4)cn2-c2ccc(F)cc2)c1	0.97
COc1ccc(NC(=O)C2CCCN(Cc3ccccc3)C2)cc1OCC(C)C (stereo not drawn)	1
O=C(CCCCCn1c(=O)c2sccc2n(Cc2cccc(F)c2)c1=O)NCc1ccc(F)cc1	1
CCCN1CCCc2cc(CN(CCCN3CCOCC3)C(=O)Nc3ccc(CC)cc3)ccc21	0.52
Cc1nc(C)c(-c2csc(Nc3ccc(N(C)C)cc3)n2)s1	0.054*
CC(=O)NC1C(OCc2ccccc2Cl)OC(COC(C)=O)C(OC(C)=O)C1OC(C)=O (stereo not drawn)	1.1
Cc1cccc(NC(=O)c2ccc(NC3=NC4CS(=O)(=O)CC4S3)cc2)c1 (stereo not drawn)	1
CC(C)(CC(=O)N1CC=C(c2ccccc2)CC1)CC1=NS(=O)(=O)c2ccccc2N1	0.75
Cc1nc2cc(-c3ccccc3)nn2c(C)c1CCC(=O)Nc1ccc2c(c1)OCCO2	1
COc1ccc(-c2cn(-c3ccccc3)c(SCC(=O)Nc3ccc(F)cc3)n2)cc1OC	0.66
COc1cc(C(=O)NCc2nnc(SCC(=O)Nc3cc(C)on3)o2)cc(OC)c1OC	0.051*
CCOc1ccc2nc(N3CCCC(C(=O)NCCCN4CCOCC4)C3)sc2c1 (stereo not drawn)	0.99
COc1ccc(C)cc1S(=O)(=O)NCCc1c(C)[nH]c2ccc(F)cc12	1
COc1ccccc1N1CCN(c2nnc(C)c3ccccc23)CC1	1.2
N#Cc1nc(COc2ccccc2F)oc1N1CCCCCC1	0.56
COc1ccc(-c2c(C)nn3c(NCC(C)c4ccccc4)cc(C)nc23)cc1OC (stereo not drawn)	0.95
SMILES	CBX7 AlphaScr
COc1ccc(-n2c(=O)cc(N3CCN(c4ccc(F)cc4)CC3)[nH]c2=O)cc1	1
O=C(c1ccc2c(c1)N(Cc1ccccc1)CCS2)N1CCN(c2ccc(Cl)cc2)CC1	0.62
O=c1nc(/C=C/c2cn[nH]c2-c2ccc(Cl)cc2)cc(C(F)(F)F)[nH]1	1.2
N#Cc1nc(COc2ccccc2)oc1N1CCCCCC1	0.46*
CC1CCC(NC(=O)Cn2nc(-c3ccccc3)c3cc(Cl)ccc32)CC1 (stereo not drawn)	1
COc1ccc(-n2nnc3c(=O)n(CC(=O)N4CCc5ccccc54)cnc32)cc1	0.96
CC(NC(=O)c1ccc(-c2nn(C)c(=O)c3ccccc23)cc1)c1ccccc1 (stereo not drawn)	1
Cc1cc(C)cc(NC(=O)CCNS(=O)(=O)c2ccc3c(c2)CCC(=O)N3)c1	1.1
FC(F)(F)c1cccc(-c2nnc3ccc4ccccc4n23)c1	0.87
COc1ccc(C)cc1S(=O)(=O)NCCc1c(C)[nH]c2ccccc12	0.87
COc1ccc(NC(=O)[C@H](Cc2ccccc2)N2Cc3ccccc3C2=O)cc1Cl	0.31*
COC(=O)c1c[nH]n2c(NC3CCC(C)CC3)c(-c3ccc(F)cc3)nc12 (stereo not drawn)	0.25*
CCOCCn1cnc2sc(C(=O)Nc3ccccc3F)c(C)c2c1=O	1.1
Cc1cc2cc(CCNC(=O)C(C)Oc3ccccc3)c(=O)[nH]c2cc1C (stereo not drawn)	1
O=C(c1ccc2c(c1)N(Cc1ccccc1)CCS2)N1CCN(c2ccccn2)CC1	0.62
COc1ccccc1NC(=O)CSc1nccn1-c1cccc(Cl)c1	0.97
Cc1ccc2c(c1)c1c3n2CCN(CCC(N)=O)C3CCC1 (stereo not drawn)	0.97
CC1CCCCN1S(=O)(=O)c1ccc(C(=O)Nc2nc(-c3ccccn3)cs2)cc1 (stereo not drawn)	0.19*
CCOC(=O)c1cnc2ccc(OCC)cc2c1Nc1ccc(CC)cc1	1.1
Cc1cc2ncn(CC(O)COc3ccccc3C)c2cc1C (stereo not drawn)	0.17*
COc1ccc(NC2c3ccccc3C(=O)N2c2ccc(Cl)cc2)cc1 (stereo not drawn)	0.42*
Fc1cccc(F)c1-c1noc(-c2cc(-c3ccncc3)nc3ccccc23)n1	1.2
CCCNC(=O)C1CCCN(c2nc3ccc(OCC)cc3s2)C1 (stereo not drawn)	0.96
CC(=O)Nc1nc(C)c(-c2csc(Nc3ccc(Cl)cc3)n2)s1	1
Cc1ccc(-c2nnc(Nc3cccc(O)c3)c3ccccc23)cc1	0.42*
SMILES	CBX7 AlphaScr
CCOC(=O)c1cnc2c(C)cccc2c1Nc1ccc(OC)cc1	1
O=C(NC1CCCCCCC1)C1c2cccn2CC(=O)N1Cc1ccccc1Cl (stereo not drawn)	0.91
COc1ccc(NC(=O)CCc2c(C)nc3c(-c4ccccc4)c(C)nn3c2C)cc1	1
CCc1ccc(NC(=O)N(CCC(C)C)C2CCN(C(C)C)CC2)cc1	1.1
COc1ccc(-c2cc3nc(C)c(CCC(=O)Nc4ccc(C)c(C)c4)c(C)n3n2)c(OC)c1	1.1
CC1CCN(c2nc3ccc(C(=O)NC4CCCCCC4)cc3s2)CC1	0.95
Cc1ccc2nc(-c3ccccn3)c(Nc3ccc4c(c3)OCO4)n2c1	0.03*
N#Cc1nc(COc2ccc(F)cc2)oc1N1CCC(C(N)=O)CC1	0.99
Cc1c(C)n(CC(O)CNC2CCCCC2)c2ccccc12 (stereo not drawn)	0.98
O=C(CN1CCCCC1)Nc1c2c(nc3ccccc13)CCCC2	0.9
CCOC(=O)c1cnc2c(C)cc(C)cc2c1Nc1ccc(F)cc1	1.2
O=C(CCN1C(=O)COc2ccccc21)NCc1ccccc1Cl	1.1
Clc1ccc(Nc2nc(-c3ccncc3)cs2)cc1	1
CCCNC(=O)CN1C(=O)CC(C)(C)Sc2ccccc21	1.1
Cc1cc(C)cc(-c2nc(-c3ccccn3)no2)c1	0.97
Cc1cc(NC(=O)Cn2nc(Cc3cccnc3)c3ccccc3c2=O)no1	1.1
O=S(=O)(c1ccccc1)N1CCN(c2ccc3nnc(-c4ccccc4)n3n2)CC1	0.1*
CCOC(=O)c1cnc2c(C)cccc2c1Nc1ccc(F)cc1	1.3
CCOc1ccc(S(=O)(=O)NCCc2c(C)[nH]c3ccc(C)cc23)cc1	0.96
COc1ccccc1CNc1ccc2c(c1)nc(C)n2C	1
Cc1c(C(=O)NC2CCCCC2C)oc2ccc(S(=O)(=O)N3CCOCC3)cc12 (stereo not drawn)	1
O=C(Nc1cccc(C(F)(F)F)c1)c1cnc(N2CCN(c3ccccn3)CC2)c2ccccc12	1.1
Cc1cc(NS(=O)(=O)c2ccc(N3CCCC3=O)cc2)no1	1.2
CCOC(=O)c1cnc2cc(C(F)(F)F)ccc2c1N1CCN(c2ccccc2F)CC1	1.1
Brc1cccc(-c2nc(-c3ccccc3)c(-c3ccc(Oc4ccccc4)cc3)[nH]2)c1	0.79
C1=CC2=C(CO1)OCc1c2[nH]c2ccc3ccccc3c12	0.43*
COc1cc(-c2nc(-c3ccccc3)c(-c3ccccc3)[nH]2)ccc1O	1.1
